Experimental data as given in PubChem BioAssay (NCATS).
Inconclusive results are not listed. Calls of active or inactive are those of the source. Unless noted, calls come from the whole dose curve; as a rule, active = well fitted curve in the direction sought with a large enough effect; inconclusive = small, poorly fitted or top-dose-only effect, or another doubt; inactive = no such curve, though single readings can be large; an effect the other way counts as inactive or inconclusive.

How the values were obtained:
[1] = UWB1.289 Cancer Cell Toxicity qHTS against the NCATS CANVASS Library (AID 1347347); note: nearly all actives have a fitted effect of over 60% in size; note: potency is the fitted concentration of half-maximal effect
How it was run: (§1)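 1000 cells/well; 4 h settle; 11-pnt titration; 72 h, 37 degrees C, 5% CO2; CellTiter-Glo, 15min RT; luminescence read.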

[2] = SW1088 Cancer Cell Toxicity qHTS against the NCATS CANVASS Library (AID 1347350); note: nearly all actives have a fitted effect of over 75% in size; note: potency is the fitted concentration of half-maximal effect
How it was run: as §1

[3] = U-118MG Cancer Cell Toxicity qHTS against the NCATS CANVASS Library (AID 1347351); note: potency is the fitted concentration of half-maximal effect
How it was run: as §1

[4] = A2780 Cisplatin Sensitive Ovarian Cancer Cell Toxicity qHTS against the NCATS CANVASS Library (AID 1347353); note: nearly all actives have a fitted effect of over 60% in size; note: potency is the fitted concentration of half-maximal effect
How it was run: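 Seventy-two-hour exposure of cisplatin-sensitive A2780 ovarian cells to an 11-concentration qHTS series; cytotoxicity is inferred from loss of ATPLite luminescence. Bortezomib titration served as positive control.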

[5] = HEK293 18hr Apoptosis Induction qHTS against the NCATS CANVASS Library (AID 1347357); note: 0% is about no effect
How it was run: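 Caspase-Glo 3/7 luminescence (15 min, room temperature) measured apoptosis after an 18-hour, 37 degrees C exposure of HEK293 cells (500 cells/well) to compounds in 11 points.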

[6] = HPAF-II 12hr Apoptosis Induction qHTS against the NCATS CANVASS Library (AID 1347358); note: 0% is about no effect
How it was run: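 Apoptosis in HPAF-II pancreatic cancer cells is scored as caspase 3/7 luminescence following a 12-hour exposure to an 11-point compound series.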

[7] = KB-3-1 Cancer Cell Toxicity qHTS against the NCATS CANVASS Library (AID 1347366); note: nearly all actives have a fitted effect of over 75% in size; note: potency is the fitted concentration of half-maximal effect
How it was run: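 CellTiter-Glo luminescence measured viability after 72 h at 37C. KB-3-1 cells were seeded at 500 per well in DMEM/10% FBS.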

[8] = MCF7 Cancer Cell Toxicity qHTS against the NCATS CANVASS Library (AID 1347369)
How it was run: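 Cytotoxicity was measured as CellTiterGlo luminescence (ATP) after 72 h at 37 °C. The cells were MCF7 at 500 per well, with an 11-point compound concentration series.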

[9] = biological target: Nuclear receptor subfamily 1 group I member 3 (Homo sapiens) (UniProt Q14994); experiment: qHTS for Constitutive Androstane Receptor (CAR) Agonist screened against the NCATS CANVASS Library (AID 1347373);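 note: every well also contained 1.5 µM PK11195 alongside the test compound; 0% is about no effect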
How it was run: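 CAR agonism is scored as CYP2B6-promoter luciferase induction in a double-stable transfected HepG2 line, where 1.5uM PK11195 is included in each well. Compounds were tested over a 24hr exposure.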

[10] = qHTS for H2AX Agonists against the NCATS CANVASS Library (AID 1347378); note: 0% is about no effect
How it was run: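 Phospho-H2AX (S139) in CHO-K1 lysates measured by HTRF, reported as 665/615 nm emission ratio after 24 hr antibody incubation at room temperature. Cells were first treated with a compound series for 3 hr at 37C (0.76% DMSO final).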

[11] = Inflammasome Signaling qHTS Counterscreen: IL-1-beta AlphaLISA counterscreen against the NCATS CANVASS Library (AID 1347381);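 note: cell-free check with purified IL-1β in medium and no THP-1 cells; 0% is about no effect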
How it was run: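 To flag interference with the AlphaLISA read-out, a known amount of purified IL-1-beta (4 pg) replaced cell supernatant. Detection used anti-IL-1-beta acceptor beads, biotinylated antibody and streptavidin donor beads at room temperature.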

[12] = Cytotoxicity qHTS for assessment of Hepg2 cells membrane integrity screened against the NCATS CANVASS Library (AID 1347387)
How it was run: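 Fluorescence proportional to lysed-cell number, from LDH leaking out of HepG2 cells exposed 5 hr at 37C to 0.59 nM - 46 uM compound (11-point qHTS), is measured after 10 min with CytoTox-ONE.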

[13] = qHTS assay for small molecule disruptors of mitochondrial membrane potential screened against the NCATS CANVASS Library (AID 1347389); note: nearly all actives have a fitted effect of over 60% in size; note: potency is the fitted concentration of half-maximal effect
How it was run: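 Compounds tested in 11-point qHTS series on HepG2 cells for 1 hr; membrane-potential dye added for 30 min at 37C. Lower red-to-green ratio indicates loss of potential.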

[14] = Secretion counterscreen for inhibitors of the SERCaMP assay screened against the NCATS CANVASS Library (AID 1347390);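 note: light from luciferase secreted into medium read as a measure of general secretion; % is set by controls: 0 for no effect and ±100 for the full control effect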
How it was run: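 Counterscreen for secretory-pathway interference: after 4 h attachment, SH-SY5Y-GLuc cells were exposed 20 hours to compounds (final 0.001 - 77 uM), then coelenterazine added and GLuc luminescence recorded; Brefeldin A served as control.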

[15] = qHTS for activators of dead-cell proteases activity screened against the NCATS CANVASS Library (AID 1347392);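 note: luminescence from protease leaking out of membrane-damaged cells cleaving impermeant substrate; 0% is about no effect; rising signal means more cytotoxicity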
How it was run: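 Compounds are pin-transferred onto attached HepG2 cells, giving 11 final concentrations. After 5 h at 37C, AAF-aminoluciferin reagent is added and luminescence is recorded at room temperature.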

[16] = Vero-766 cells viability qHTS against the NCATS CANVASS Library: Counterscreen for Zika virus inhibition assay (AID 1347394); note: nearly all actives have a fitted effect of over 60% in size; note: potency is the fitted concentration of half-maximal effect
How it was run: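 CellTiter Glo luminescence measured cytotoxicity after 72 h at 37C in uninfected Vero 766 cells, plated at 1000 cells/well. Compounds were applied in an 11-point series. Wells without cells defined 100% inhibition.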

[17] = Viability qHTS for inhibitors of the SERCaMP assay screened against the NCATS CANVASS Library (AID 1347400); note: nearly all actives have a fitted effect of over 70% in size; note: potency is the fitted concentration of half-maximal effect
How it was run: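 Cytotoxicity counter-screen: ATP content (CellTiter-Glo luminescence) of SH-SY5Y-GLuc SERCaMP MJH297 cells after 48 h at 37C with compounds in an 11-point qHTS series.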

[18] = Redox Reaction Profiling qHTS: Assay Interference Panel against the NCATS CANVASS Library (AID 1347401);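 note: 100% = activation by 2 µM chloranil control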
How it was run: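 Cell-free redox surrogate: 5 uM resazurin + 200 uM DTT, 50 mM HEPES pH 7.3/50 mM NaCl; cpds pinned, 11-pt qHTS; Ex525/Em598 read t0 and t=15 min, dark.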

[19] = biological target: Nuclear receptor subfamily 1 group I member 3 (Homo sapiens) (UniProt Q14994); experiment: qHTS for Constitutive Androstane Receptor (CAR) Antagonist screened against the NCATS CANVASS Library (AID 1347372); note: potency is the fitted concentration of half-maximal effect;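 for activity change, negative = inhibition: cells stimulated with 50 nM CITCO agonist so inhibition reflects antagonism; luciferase from CYP2B6 promoter reporter driven by hCAR in HepG2 cells; % is set by controls: 0 for no effect and ±100 for the full control effect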
How it was run: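 HepG2-CYP2B6-hCAR double-stable cells plated, 4hr attach; cpd pin-transferred; CITCO 50 nM final; 24hr 37C/5% CO2; CellTiter-Fluor 1hr (fluorescence), then ONE-Glo luminescence.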

[20] = NFAT Signaling Pathway (AID 444; active = well fitted curve in either direction with a large enough effect, not every such curve was filed as active;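 note: carbachol stimulus at about its EC50 of 1 µM final; % is set by controls: 0 for no effect and ±100 for the full control effect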); conditions: Jurkat NFAT-bla M1, carbachol, beta-lactamase ratio, 5 h; at 38 µM (top of the series)
How it was run: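 Read-out: CCF4 FRET ratio (460 nm/530 nm) after 1 h RT dye loading, used for %activity and AC50 from titration series. Cells: Jurkat NFAT-β-lactamase/M1 line, treated with compound plus 1 uM carbachol for 5 h, 37 °C.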

Nuclear receptor subfamily 1 group I member 3 (Homo sapiens), sequence (Q14994 whole entry, looked up): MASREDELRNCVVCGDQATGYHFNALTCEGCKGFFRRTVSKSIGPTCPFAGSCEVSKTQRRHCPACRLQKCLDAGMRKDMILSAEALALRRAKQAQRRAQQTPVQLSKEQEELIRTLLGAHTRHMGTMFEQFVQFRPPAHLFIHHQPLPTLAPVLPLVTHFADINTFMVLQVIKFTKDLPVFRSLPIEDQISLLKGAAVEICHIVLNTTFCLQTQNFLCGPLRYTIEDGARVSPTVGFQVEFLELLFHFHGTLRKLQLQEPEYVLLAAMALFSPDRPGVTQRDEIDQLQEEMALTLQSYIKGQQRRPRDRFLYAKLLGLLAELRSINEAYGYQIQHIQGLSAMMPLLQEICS

CCN1C[C@]2(C)CC[C@@H](O)[C@]34C1[C@H](C[C@H]23)C12CCC(CC14)[C@](O)(CO)[C@H]2O (some centres not stated)
inactive: Potency [1] | Potency [2] | Potency [3] | Potency [4] | Potency [5] | outcome [6] | Potency [7] | Potency [8] | outcome [9] | Potency [10] | outcome [11] | outcome [12] | Potency [13] | Potency [14] | Potency [15] | Potency [16] | Potency [17] | Potency [18]

C[C@]12CC(O)C3[C@@H](CCC4C[C@@H](O)CC[C@@]43CO)[C@@]1(O)CCC2C1=CC(=O)OC1 (some centres not stated)
inactive: Potency [1] | Potency [2] | Potency [3] | Potency [4] | Potency [5] | outcome [6] | Potency [7] | Potency [8] | Potency [19] | outcome [9] | Potency [10] | outcome [11] | outcome [12] | Potency [13] | Potency [14] | Potency [15] | Potency [16] | Potency [17] | Potency [18]

CO[C@H](c1ccccc1)[C@H]1NC(=O)C(C)NC(=O)C(C[C@@H](C)CO)N(C)C(=O)[C@@H](C(O)c2cn(C(C)(C)C3CO3)c3ccccc23)NC(=O)C(C(C)C=C(C)C)NC(=O)C(CC(C)C)N(C)C(=O)C(C(C)C)NC1=O (some centres not stated)
inactive: Potency [1] | Potency [2] | Potency [3] | Potency [4] | Potency [5] | outcome [6] | Potency [7] | Potency [8] | Potency [19] | outcome [9] | Potency [10] | outcome [11] | outcome [12] | Potency [13] | Potency [14] | Potency [15] | Potency [16] | Potency [17] | Potency [18]

CCC(=O)CCCCC[C@@H]1NC(=O)[C@H]2CCCCN2C(=O)[C@H]([C@@H](C)CC)NC(=O)[C@H](Cc2cn(OC)c3ccccc23)NC1=O
inactive: Potency [5] | outcome [6] | Potency [8] | outcome [9] | Potency [10] | outcome [11] | outcome [12] | Potency [13] | Potency [14] | Potency [15] | Potency [18]
active: Potency [1] 2.11 µM | Potency [2] 2.66 µM | Potency [3] 0.53 µM | Potency [4] 1.05 µM | Potency [7] 1.18 µM | Potency [19] 2.34 µM | Potency [16] 1.86 µM | Potency [17] 3.81 µM

CNCCc1ccccc1
inactive: Potency [1] | Potency [2] | Potency [3] | Potency [4] | Potency [5] | outcome [6] | Potency [7] | Potency [8] | Potency [19] | outcome [9] | Potency [10] | outcome [11] | outcome [12] | Potency [13] | Potency [14] | Potency [15] | Potency [16] | Potency [17] | Potency [18]

CCCCC[C@@H]1OC(=O)[C@@H](C)N(C)C(=O)[C@H](CCCCC)OC(=O)C(C)N(C)C(=O)[C@H](CCCCC)OC(=O)[C@@H](C)N(C)C(=O)[C@H](CCCCC)OC(=O)C(C)N(C)C1=O (some centres not stated)
active: Potency [1] 13.3 µM | Potency [2] 6.68 µM | Potency [3] 14.9 µM | Potency [4] 7.43 µM | Potency [7] 9.35 µM | Potency [19] 11.7 µM | Potency [13] 4.17 µM | Potency [16] 20.9 µM | Potency [17] 38.1 µM
inactive: Potency [5] | outcome [6] | outcome [9] | Potency [10] | outcome [11] | outcome [12] | Potency [14] | Potency [18]

C[C@H](N)Cc1c[nH]c2ccc(OCc3cccs3)cc12
inactive: activity change, negative = inhibition [20] 7.25%
